This is a sample that favours compounds with a hit; in the whole collection about 3.4% have one here.
GPR151 activ = activates the human receptor GPR151; Q8TDV0; PathHunter beta-arrestin GPR151 cells, luminescence; activation, % at 11.2 µM; hit rate 1% among 650,000; AID 1508602; in the data active = activation above about 4.9%;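 also: 0% = median of compound wells and 100% = cells with positive control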
MITF inh = human MITF inhibition, primary screen | O75030 | AlphaScreen MITF homodimerization, bead proximity signal | inhibition, % at 2.6 µM | hit rate 0.91% among 650,000 | AID 1259374; in the data active = inhibition above about 50%;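 also: 0% = vehicle wells with protein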
TEAD-YAP block = TEAD-YAP interaction inhibition. HEK-TIYL cells, TEAD-Gal4/YAP UAS-luciferase luminescence. inhibition, % at 9.12 µM. hit rate 1.4% among 640,000. AID 1259422; in the data active = inhibition above about 32%;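 also: 0% = median of test compound wells and 100% = reference inhibitor wells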
FBW7 activator = human FBW7 E3 ligase activation, primary screen | Q969H0 | normalized activity (activation), % at 26.1 µM | AID 1259310 | hit rate 0.13% among 650,000 | AlphaScreen FBW7–phospho-cyclin E peptide binding, activator screen; in the data active = normalized activity above about 1.9%;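 also: purified mutant Fbw7 with reduced substrate affinity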
Target sequence (Q969H0 whole entry, looked up): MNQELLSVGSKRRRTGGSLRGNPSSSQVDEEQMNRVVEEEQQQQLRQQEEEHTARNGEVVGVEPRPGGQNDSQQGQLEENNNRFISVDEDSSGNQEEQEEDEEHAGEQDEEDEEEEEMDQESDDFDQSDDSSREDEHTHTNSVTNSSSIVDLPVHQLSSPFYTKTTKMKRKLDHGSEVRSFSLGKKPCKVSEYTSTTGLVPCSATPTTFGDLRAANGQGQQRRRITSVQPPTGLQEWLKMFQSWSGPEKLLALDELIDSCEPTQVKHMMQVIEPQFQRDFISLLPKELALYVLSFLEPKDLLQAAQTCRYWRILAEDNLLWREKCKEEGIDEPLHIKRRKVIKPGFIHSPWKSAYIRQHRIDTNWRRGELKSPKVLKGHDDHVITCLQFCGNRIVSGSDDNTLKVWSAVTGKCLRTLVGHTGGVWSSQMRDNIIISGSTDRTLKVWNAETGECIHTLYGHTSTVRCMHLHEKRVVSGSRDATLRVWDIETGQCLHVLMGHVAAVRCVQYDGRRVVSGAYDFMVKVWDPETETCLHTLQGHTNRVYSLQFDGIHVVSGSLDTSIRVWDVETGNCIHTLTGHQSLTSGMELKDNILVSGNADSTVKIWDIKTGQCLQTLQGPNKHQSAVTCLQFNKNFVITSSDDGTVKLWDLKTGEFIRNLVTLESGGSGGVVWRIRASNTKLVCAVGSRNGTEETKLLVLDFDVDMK
GPR151 conf act = human GPR151 activation, confirmation screen; shares compounds with GPR151 activ; activation, % at 11.2 µM; 6,700 tested, under 10 active; GPR151 PathHunter beta-arrestin cells, luminescence, 90 min; % of EA-reagent control over plate median;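 active = mean percent activation across replicates above the confirmation screen cutoff of 4.91%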
GPR119 counter = counter-screen for GPR151 activators: effect on human GPR119; activation, % at 11.2 µM; shares compounds with GPR151 activ; AID 1508611; GPR119 PathHunter beta-arrestin cells, luminescence, 90 min; 0 = compound-well median, 100 = enzyme-acceptor control; hit rate 0.3% among 6,700;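 active = mean percent activation in the counterscreen above 29.09%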;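 also: counterscreen on off-target GPR119 to flag nonselective hits from the GPR151 activator screen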
Active calls of the source: *.

Results for C=CCn1c(SCC(=O)Nc2cccc(SC)c2)nnc1-c1ccccc1O ?
GPR151 activ: 5.7*; MITF inh: -6.1; TEAD-YAP block: 9.8; FBW7 activator: 0.0; GPR151 conf act: 1.0; GPR119 counter: -1.6

How did O=C(NNC(=S)NCc1ccco1)c1ccccc1NS(=O)(=O)c1cccs1 do in these assays?
GPR151 activ: 1.3; MITF inh: -0.2; TEAD-YAP block: 4.2; FBW7 activator: 0.1

What do the screens show for `O=C(Nc1cc(Oc2ccc(F)cc2F)cc([N+](=O)[O-])c1)c1oc(=O)c2ccccc2c1-c1ccccc1`?
GPR151 activ: 5.5*; MITF inh: 0.9; TEAD-YAP block: -8.0; FBW7 activator: 0.3; GPR151 conf act: -0.4; GPR119 counter: 7.6

Results for COc1ccc(OCC(=O)Oc2coc(CSc3nccc(C)n3)cc2=O)cc1 ?
GPR151 activ: -1.9; MITF inh: 3.5; TEAD-YAP block: 1.9; FBW7 activator: 0.0

What do the screens show for `COc1ccc(OC)c(-n2c(-c3cccnc3)n[nH]c2=S)c1`?
GPR151 activ: -0.2; MITF inh: 4.2; TEAD-YAP block: 7.7; FBW7 activator: 0.0

How did COc1ccc(NC(=O)CC23CC4CC(C2)CC(n2nnc(C)n2)(C4)C3)cc1Cl do in these assays?
GPR151 activ: -0.9; MITF inh: 12.1; TEAD-YAP block: 8.6; FBW7 activator: 0.1

How did c1ccc(Cn2cnc(-c3ccccc3)c2)cc1 do in these assays?
GPR151 activ: -1.3; MITF inh: -15.0; TEAD-YAP block: -50.9; FBW7 activator: -0.1

Results for Cc1nc2ccccc2n1CC(=O)N1CCc2c(nc(N3CCCC3)[nH]c2=O)C1 ?
GPR151 activ: 17.3*; MITF inh: 12.5; TEAD-YAP block: 5.7; FBW7 activator: 0.0; GPR151 conf act: -0.6; GPR119 counter: 4.7

What do the screens show for `Cc1nc2cnc(-c3ccc(O)cc3)cn2c1NC(=O)CC1CCOCC1`?
GPR151 activ: 11.6*; MITF inh: 16.4; TEAD-YAP block: 24.3; FBW7 activator: 0.0; GPR151 conf act: 0.4; GPR119 counter: 6.5

How did O=C(CCCc1ccccc1)Nc1ccc(O)cc1C(=O)O do in these assays?
GPR151 activ: -1.5; MITF inh: 4.2; TEAD-YAP block: 8.7; FBW7 activator: 0.3

How did COC(c1ccccc1)c1nnc(CCC(=O)NC2Cc3ccccc3C2)o1 (centres undefined) do in these assays?
GPR151 activ: 2.7; MITF inh: -8.3; TEAD-YAP block: -9.8; FBW7 activator: -0.1

Results for CSc1ccc(-c2ccc3c(c2)CC(CNC(=O)C2CCOC2)O3)cc1 (centres undefined) ?
GPR151 activ: 7.9*; MITF inh: 2.6; TEAD-YAP block: 7.3; FBW7 activator: 0.0; GPR151 conf act: 0.0; GPR119 counter: -1.2

How did O=C1CC(c2ccccc2OCc2ccccc2)c2cc3c(cc2N1)OCO3 (centres undefined) do in these assays?
GPR151 activ: -0.9; MITF inh: -0.2; TEAD-YAP block: 5.3; FBW7 activator: -0.1

Results for O=C(COc1ccccc1N1CC(C(=O)O)CC1=O)Nc1ccc(Cl)cc1 (centres undefined) ?
GPR151 activ: 1.5; MITF inh: 14.3; TEAD-YAP block: 7.6; FBW7 activator: 0.5

Results for CC(=O)Nc1ccc(OCCn2c(C)c(C=C3C(=O)NC(=O)NC3=O)c3ccccc32)cc1 ?
GPR151 activ: 6.4*; MITF inh: 5.5; TEAD-YAP block: -7.5; FBW7 activator: -0.3; GPR151 conf act: -0.8; GPR119 counter: -5.4

How did Nc1cc(=O)[nH]c(SCC(=O)N2CCN(C(c3ccccc3)c3ccccc3)CC2)n1 do in these assays?
GPR151 activ: 9.4*; MITF inh: -5.0; TEAD-YAP block: 4.3; FBW7 activator: -0.2; GPR151 conf act: -0.8; GPR119 counter: -9.2

What do the screens show for `CCC1CCC2(CC1)SCC(=O)N2c1ccc(F)cc1` (centres undefined)?
GPR151 activ: 6.4*; MITF inh: 8.8; TEAD-YAP block: 5.0; FBW7 activator: 0.0; GPR151 conf act: -0.3; GPR119 counter: -7.6

Results for C=CCOC(=O)C1=C(C)NC(C)=C(C(=O)OCC=C)C1c1cn(-c2ccccc2)nc1-c1ccc(Br)cc1 ?
GPR151 activ: 5.0*; MITF inh: -6.7; TEAD-YAP block: -3.7; FBW7 activator: 0.9; GPR151 conf act: 0.4; GPR119 counter: 8.1

Results for Cc1noc(C)c1S(=O)(=O)Nc1ccc2c(c1)OCO2 ?
GPR151 activ: 1.0; MITF inh: -4.9; TEAD-YAP block: -2.4; FBW7 activator: -0.2

What do the screens show for `CN(C)c1cccc(C(=O)N2CCN(c3ccc(F)cc3)CC2)c1`?
GPR151 activ: -0.4; MITF inh: 9.9; TEAD-YAP block: -4.9; FBW7 activator: 0.7

How did COC(=O)c1cc(-c2ccccc2)sc1NC(=O)CN1C(=O)c2ccccc2C1=O do in these assays?
GPR151 activ: 14.7*; MITF inh: 6.3; TEAD-YAP block: 4.8; FBW7 activator: -0.2; GPR151 conf act: 0.3; GPR119 counter: 2.1

How did CC1(C(=O)NNC(=S)NCc2ccco2)CC1(Cl)Cl (centres undefined) do in these assays?
GPR151 activ: 5.3*; MITF inh: 10.6; TEAD-YAP block: 2.5; FBW7 activator: 0.1; GPR151 conf act: 0.5; GPR119 counter: 5.3

What do the screens show for `COc1ccc(-n2cc(-c3ccccc3)c3c(NCCc4ccc(OC)c(OC)c4)ncnc32)cc1`?
GPR151 activ: 5.1*; MITF inh: 6.9; TEAD-YAP block: 3.0; FBW7 activator: -0.1; GPR151 conf act: -0.3; GPR119 counter: 11.9

What do the screens show for `N#Cc1ccc(Oc2ccc(NC(=O)/C=C\C(=O)O)cc2)cc1`?
GPR151 activ: 5.3*; MITF inh: 5.3; TEAD-YAP block: -5.0; FBW7 activator: -0.1; GPR151 conf act: 0.9; GPR119 counter: 9.0

How did CN1CCN(c2ccccc2NC(=O)c2ccc([N+](=O)[O-])o2)CC1 do in these assays?
GPR151 activ: 5.7*; MITF inh: -3.7; TEAD-YAP block: 5.9; FBW7 activator: 0.0; GPR151 conf act: -0.2; GPR119 counter: -7.7

Results for COc1ccccc1N1CCN(C(=O)c2ccc(-n3c(=S)[nH]c4ccccc4c3=O)cc2)CC1 ?
GPR151 activ: -0.7; MITF inh: 7.2; TEAD-YAP block: 5.3; FBW7 activator: 0.1

What do the screens show for `COCCNC(=O)CN(C(=O)CCC(=O)Nc1nccs1)c1ccc2c(c1)OCO2`?
GPR151 activ: 7.3*; MITF inh: -4.1; TEAD-YAP block: 0.9; FBW7 activator: 0.1; GPR151 conf act: 0.6; GPR119 counter: 11.4

What do the screens show for `Cc1ccccc1-n1c2nc(=O)[nH]c(=O)c-2cc2c(Cl)cccc21`?
GPR151 activ: 8.3*; MITF inh: -4.3; TEAD-YAP block: 8.3; FBW7 activator: -0.1; GPR151 conf act: 0.9; GPR119 counter: 7.0

Results for COC(=O)c1cc(NC(=O)CSc2nnc(C)s2)cc(C(=O)OC)c1 ?
GPR151 activ: -1.8; MITF inh: 11.9; TEAD-YAP block: -8.8; FBW7 activator: 0.3

Screening data (PubChem BioAssay)
